Composite z-score and z-score data for 4 compounds are collected here from PubChem BioAssay.

The source made the active and inactive calls. Unless noted, how the calls were made is not given here.

Assay [1] has as its system Wnt5a (protein binding on small-molecule microarray). In words: Wnt5a binders on small-molecule microarray, primary screen, biophysical, 635/667 nm fluorescence (AID 1142).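 Further: fluorescence read at 667 nm with signal to noise per printed feature.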 The following applies: 635 nm fluorescence, higher = more signal.
A short description of assay [2]: cell viability in Huh7 cells, primary screen, cytotoxicity control for HCV replication inhibitor project, CellTiter-Glo luminescence, basal, 48 h (AID 1143).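 Further: Huh7 hepatoma cells carrying a hepatitis C replication reporter with no stimulus; test concentration not given here.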 The settings on record: Huh7 HCV replicon, higher = more signal, called active from +8 up or from −8 down. A general note: In ATP-based viability assays light output follows the ATP content of the culture.
Assay [3] in a line: P. aeruginosa biofilm formation inhibitors, primary screen, PAO1 strain, BacTiter-Glo luminescence, LB-PBS (AID 1144). The settings on record: 12 h, higher = more signal.
A short description of assay [4]: CREB reporter modulators without forskolin, primary screen, cell-based, PC12, CRE-LacZ reporter, unstimulated (AID 1145). The settings on record: no forskolin, luminescence, 4.5 h, higher = more signal, called active from +8 up or from −8 down.
A short description of assay [5]: CREB reporter modulators under forskolin, primary screen, cell-based, PC12, CRE-LacZ reporter, forskolin-stimulated (AID 1146).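 Further: PC12 cells with 6xCRE LacZ reporter stimulated by forskolin 10 µM; beta-galactosidase reporter signal reflecting CREB driven transcription.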 The settings on record: luminescence, 4.5 h, higher = more signal, called active from +8 up or from −8 down.
The target in assay [6] is Streptavidin (Streptomyces avidinii) (UniProt P22629). In words: streptavidin binders on small-molecule microarray, primary screen, artefact control for SMM compound annotation, biophysical, 635/667 nm fluorescence (AID 1147).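 Further: signal reflects streptavidin binding to arrayed compounds as a control protein.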 The settings on record: streptavidin binding, higher = more signal.
The nature of assay [7]: small-molecule binders of probe aInhba, primary screen, biochemical, small-molecule microarray, 635/667 nm fluorescence (AID 1148).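 Further: score merges 667nm spot fluorescence with signal-to-noise for antibody binding to printed compounds.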 The following applies: higher = more signal.
In assay [8] the target is Torsin-1A (Homo sapiens) (UniProt O14656). Kind of assay: torsin A binders from cell lysate, primary screen, small-molecule microarray, wild-type, 635/667 nm (AID 1149). The following applies: COS7 hTOR1A-WT lysate, 635 nm fluorescence, higher = more signal.
Assay [9] shares this target. Kind of assay: small-molecule binders of mutant TOR1A in lysate, primary screen, cell lysate, small-molecule microarray, COS7 lysate, 635/667 nm fluorescence (AID 1150).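 Further: score pools 667 nm emission and signal to noise measuring lysate protein binding.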 The settings on record: COS7 hTOR1A mutant lysate, 635 nm fluorescence, higher = more signal.
Assay [10] has as its system Sonic hedgehog protein (Shh). Kind of assay: small-molecule binders of Shh protein, primary screen, biochemical, small-molecule microarray, 635/667 nm fluorescence (AID 1151).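 Further: Shh protein binding to compounds spotted on small-molecule microarray slides; score combines spot fluorescence intensity with signal-to-noise across triplicate slides.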 The following applies: small-molecule microarray binding, 635 nm fluorescence; higher = more signal.
Assay [11] in a line: E. coli DRC41 culture turbidity changes, primary screen, E. coli filamentation inducer project, strain DRC41, OD650, 48 h (AID 1152).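 Further: E. coli MC1000 strain DRC41 lacking acrAB efflux pump and sulA.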 The following applies: E. coli DRC41 (acrAB sulA), higher = more signal, called active from +8 up or from −8 down.
Assay [12] can be described thus: small-molecule binders of probe aLefty1, primary screen, biochemical, small-molecule microarray, 635/667 nm fluorescence (AID 1153).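 Further: score merges spot fluorescence with signal-to-noise ratio from the scanned slide images.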 The settings on record: higher = more signal.
Assay [13] is described as follows: PSAC antagonists in infected red cells, primary screen, cell-based, P. falciparum Indochina, OD700, 1 h (AID 1154). The following applies: P. falciparum Indochina infected RBC osmotic lysis, higher = more signal, called active from +8 up or from −8 down.
Assay [14] in a line: PSAC antagonists in infected red cells, primary screen, cell-based, P. falciparum Indochina, OD700, 2 h (AID 1155).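 Further: lysis reports solute entry through the parasite surface anion channel PSAC; channel blockers reduce lysis of infected cells.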 The following applies: P. falciparum Indochina infected erythrocytes, osmotic lysis OD700; higher = more signal, called active from +8 up or from −8 down.
Assay [15] can be described thus: osmotic lysis modulators in infected erythrocytes, primary screen, PSAC antagonist project, cell-based, P. falciparum Indochina, OD700, 3 h (AID 1156). The settings on record: higher = more signal, called active from +8 up or from −8 down.
The nature of assay [16]: PSAC antagonists in infected red cells, primary screen, cell-based, P. falciparum Indochina, OD700, 18 h (AID 1157). The settings on record: P. falciparum Indochina infected erythrocytes, osmotic lysis OD700, 18 h; higher = more signal, called active from +8 up or from −8 down.
Assay [17] can be described thus: modulators of S6 phosphorylation in cells, primary screen, cell-based, A549, cytoblot, luminescence, serum-stimulated (AID 1158).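 Further: serum-stimulated A549 lung adenocarcinoma cells; signal is phosphorylated S6 detected by cytoblot immunostaining with HRP secondary.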 The following applies: A549 phospho-S6 cytoblot, 5 h, higher = more signal.
Assay [18] deals with NADPH oxidase 2 (Homo sapiens) (UniProt P04839). Kind of assay: NOX2-dependent H2O2 signal modulators, primary screen, NOX inhibitor project, cell-based, HEK293-NOX2, PMA-stimulated, Amplex Red fluorescence (AID 1159). Further: test concentration not given here. The settings on record: 45 min, higher = more signal, called active from +8 up or from −8 down.
Assay [19] addresses NADPH oxidase 4 (Homo sapiens) (UniProt Q9NPH5). Kind of assay: NOX4-dependent H2O2 signal modulators, primary screen, NOX inhibitor project, cell-based, HEK293-NOX4, tetracycline-induced, Amplex Red fluorescence (AID 1160). The following applies: 45 min, higher = more signal, called active from +8 up or from −8 down.
The target in assay [20] is NADPH oxidase 5 (Homo sapiens) (UniProt Q96PH1). In words: NOX5-dependent H2O2 signal modulators, primary screen, NOX inhibitor project, cell-based, HEK293-NOX5, Amplex Red fluorescence (AID 1161). The following applies: HEK293-NOX5, ionomycin, 45 min, higher = more signal.
NADPH oxidase 5 (Homo sapiens), sequence (Q96PH1 whole entry, looked up): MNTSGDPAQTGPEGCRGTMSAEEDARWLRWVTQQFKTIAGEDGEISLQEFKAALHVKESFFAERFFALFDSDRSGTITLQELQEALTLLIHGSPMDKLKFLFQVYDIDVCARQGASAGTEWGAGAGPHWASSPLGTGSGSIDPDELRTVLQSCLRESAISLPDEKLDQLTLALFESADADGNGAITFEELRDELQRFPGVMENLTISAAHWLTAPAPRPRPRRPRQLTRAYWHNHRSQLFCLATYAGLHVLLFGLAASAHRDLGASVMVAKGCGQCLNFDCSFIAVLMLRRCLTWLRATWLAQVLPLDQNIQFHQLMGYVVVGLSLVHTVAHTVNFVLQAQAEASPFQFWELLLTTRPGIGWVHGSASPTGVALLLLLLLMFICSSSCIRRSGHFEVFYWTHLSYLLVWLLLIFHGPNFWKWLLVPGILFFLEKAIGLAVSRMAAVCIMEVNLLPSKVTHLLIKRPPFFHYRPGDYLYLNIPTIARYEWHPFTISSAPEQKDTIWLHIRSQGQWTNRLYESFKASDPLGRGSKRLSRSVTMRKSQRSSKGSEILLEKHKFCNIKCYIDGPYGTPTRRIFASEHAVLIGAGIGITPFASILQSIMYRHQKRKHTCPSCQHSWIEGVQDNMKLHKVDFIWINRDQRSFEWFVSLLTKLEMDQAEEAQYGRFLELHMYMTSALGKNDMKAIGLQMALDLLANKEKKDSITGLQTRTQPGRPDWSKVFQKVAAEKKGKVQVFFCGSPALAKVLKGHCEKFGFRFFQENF

NADPH oxidase 2 (Homo sapiens), sequence (P04839 whole entry, looked up): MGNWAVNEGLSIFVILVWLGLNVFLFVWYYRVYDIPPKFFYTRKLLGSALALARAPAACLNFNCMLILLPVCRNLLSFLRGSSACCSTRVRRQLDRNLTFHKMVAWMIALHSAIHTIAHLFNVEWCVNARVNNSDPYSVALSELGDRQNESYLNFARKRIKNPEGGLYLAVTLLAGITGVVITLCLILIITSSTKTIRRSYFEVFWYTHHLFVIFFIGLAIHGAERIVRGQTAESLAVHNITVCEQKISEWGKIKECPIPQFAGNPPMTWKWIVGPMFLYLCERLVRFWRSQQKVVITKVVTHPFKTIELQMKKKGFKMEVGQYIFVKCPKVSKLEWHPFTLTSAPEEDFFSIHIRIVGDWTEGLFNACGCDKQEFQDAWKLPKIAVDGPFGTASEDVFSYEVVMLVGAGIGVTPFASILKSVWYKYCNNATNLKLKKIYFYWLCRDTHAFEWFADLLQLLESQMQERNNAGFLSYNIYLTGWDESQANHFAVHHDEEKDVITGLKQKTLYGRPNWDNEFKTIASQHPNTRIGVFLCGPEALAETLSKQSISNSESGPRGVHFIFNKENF
NADPH oxidase 4 (Homo sapiens), sequence (Q9NPH5 whole entry, looked up): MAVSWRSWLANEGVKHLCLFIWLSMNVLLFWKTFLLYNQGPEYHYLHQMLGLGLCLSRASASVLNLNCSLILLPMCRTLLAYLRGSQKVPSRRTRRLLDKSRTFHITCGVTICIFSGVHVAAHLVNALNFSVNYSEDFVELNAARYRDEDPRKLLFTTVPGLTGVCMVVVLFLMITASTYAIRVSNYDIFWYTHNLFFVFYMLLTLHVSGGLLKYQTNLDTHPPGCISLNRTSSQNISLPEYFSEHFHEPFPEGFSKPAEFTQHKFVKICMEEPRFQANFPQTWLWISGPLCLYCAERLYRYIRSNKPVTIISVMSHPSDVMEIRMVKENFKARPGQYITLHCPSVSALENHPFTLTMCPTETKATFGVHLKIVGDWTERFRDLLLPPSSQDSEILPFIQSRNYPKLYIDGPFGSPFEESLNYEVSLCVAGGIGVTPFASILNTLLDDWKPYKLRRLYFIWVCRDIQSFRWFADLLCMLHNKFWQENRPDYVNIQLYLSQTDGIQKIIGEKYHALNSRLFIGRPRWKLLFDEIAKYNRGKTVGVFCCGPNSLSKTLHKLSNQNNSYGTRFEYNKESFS
Torsin-1A (Homo sapiens), sequence (O14656 whole entry, looked up): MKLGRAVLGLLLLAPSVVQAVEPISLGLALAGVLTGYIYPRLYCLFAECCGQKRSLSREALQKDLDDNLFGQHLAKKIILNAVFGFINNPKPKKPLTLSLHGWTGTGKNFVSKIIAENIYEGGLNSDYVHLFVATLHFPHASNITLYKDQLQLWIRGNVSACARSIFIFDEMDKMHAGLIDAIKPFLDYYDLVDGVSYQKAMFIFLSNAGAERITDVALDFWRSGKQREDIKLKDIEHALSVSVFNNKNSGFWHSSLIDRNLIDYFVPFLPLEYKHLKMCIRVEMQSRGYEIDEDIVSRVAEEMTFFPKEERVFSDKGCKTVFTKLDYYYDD
Streptavidin (Streptomyces avidinii), sequence (P22629 whole entry, looked up): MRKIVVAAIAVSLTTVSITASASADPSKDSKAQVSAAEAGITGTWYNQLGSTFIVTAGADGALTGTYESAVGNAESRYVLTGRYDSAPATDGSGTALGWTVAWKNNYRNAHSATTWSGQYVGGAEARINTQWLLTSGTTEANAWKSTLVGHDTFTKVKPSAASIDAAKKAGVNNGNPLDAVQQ

For `CCOC(=O)C[C@H]1[C@H](OC(=O)Cc2ccc3c(c2)OCO3)[C@@H](NC(=O)Cc2ccc(OC)cc2)c2cc(OCCCO)ccc2N1C(=O)Cc1ccc(OC)cc1`, the composite z-score was -0.31 in assay [1]; 0.699 in assay [6]; -0.154 in assay [7]; 0.142 in [8]; 0.209 in [9]; 0.106 in [10]. The same compound displayed a composite z-score in assay [12] of -0.15. The z-score in assay [2] is -0.972 (inactive); in assay [3], -0.805 (inactive); in assay [4], 1.52 (inactive); in [5], -0.0811 (inactive); in assay [11], 1.91 (inactive); in [13], 10.7 (active). Further, the z-score is 0.647 (inactive) in [14]; -1.02 (inactive) in [15]; -0.395 (inactive) in assay [16]; 1.68 in assay [17]; -0.988 (inactive) in [18]; 0.754 (inactive) in assay [19]. Also, in assay [20], the z-score was found to be 0.404.
`CCCC[C@H]1OB(O)C[C@H]2C1=C(COc1ccccc1)C[C@H]1C(=O)C=CC(=O)[C@H]12`: the composite z-score in [1] was 0.119; in assay [6] it was 0.0073; in [7], -0.158; in [8] it was 0.372; in assay [9], 0.274; in [10], 1.38. This compound also returned a composite z-score in assay [12] of -0.134. For the same compound, the z-score in assay [2] is -0.578 (inactive); in [3] it was -0.327 (inactive); in assay [4], 6.38 (inactive); in assay [5], 2.07 (inactive); in [11] it was 1.55 (inactive); in assay [13] it was 1.49 (inactive). Moreover, the z-score in assay [14] is 0.0962 (inactive); in assay [15], 0.129 (inactive); in assay [16] it was 0.134 (inactive); in [17] it was -0.0871; in assay [18] it was -0.429 (inactive); in assay [19] it was -1.48 (inactive). The same compound returned a z-score in [20] of -5.03.
For the compound `CC(C)C[C@H]1NC(=O)C([C@@H](C)OCc2ccccc2)NC(=O)[C@@]23C(=O)N[C@@H](Cc4ccccc4)C2[C@H](C)[C@@]2(C)O[C@H]2C3/C=C/C/C=C\CNC1=O` (stereo not given in full), the composite z-score is 0.0872 in assay [1]; 0.0874 in [6]; 0.242 in assay [7]; -0.125 in assay [8]; 0.519 in [9]; 1.62 in [10]. In assay [12], this compound showed a composite z-score of 0.0361. Also, the z-score was -1.63 (inactive) in assay [2]; 0.727 (inactive) in assay [3]; 0.839 (inactive) in [4]; -0.566 (inactive) in assay [5]; -0.629 (inactive) in assay [11]; 1.44 (inactive) in assay [13]. For the same compound, the z-score was -0.387 (inactive) in [14]; -0.0195 (inactive) in [15]; 0.0591 (inactive) in assay [16]; 0.298 in assay [17]; 0.569 (inactive) in assay [18]; 0.742 (inactive) in [19]. Besides, in assay [20], the z-score is -2.51.
For the compound `COc1ccc(C(=O)Nc2ccc(CN3C(=O)[C@@]4(O[C@@H](CCn5cc(CCO)nn5)[C@H]([Si](C)(C)c5ccc(OC)cc5)[C@H]4C)c4ccccc43)cc2)cc1`, the composite z-score in assay [1] was 0.236; in [6], 0.421; in assay [7], -0.0791; in assay [8], 0.671; in assay [9], 0.411; in assay [10] it was 1.4. Besides, the composite z-score in [12] came to 0.232. The z-score in assay [2] is -7.97 (inactive); in assay [3], 0.173 (inactive); in assay [4], 6.94 (inactive); in [5], -0.632 (inactive); in assay [11], -2.53 (inactive); in assay [13], 27.6 (active). Also, the z-score in assay [14] was 16.4 (active); in assay [15], 2.35 (inactive); in assay [16], 1.43 (inactive); in assay [17], -0.368; in assay [18], -1.81 (inactive); in assay [19], 0.515 (inactive). The z-score in assay [20] amounted to 3.12.
